# TLR9-MyD88 inh: TLR9-MyD88 interaction inhibition | Q9NR96+Q99836 | inhibition, % at 4.98 µM | AID 504734 | 340,000 compounds, 0.21% hits | CHO BLA complementation TLR9-MyD88, CCF4 FRET ratio;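 active means inhibition above the mean over all tested compounds plus 3 SD, cut at about 21% in these data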
# HSF1 activator: increases HSF-1 driven luciferase reporter signal | NIH3T3-HGL HSF-1 luciferase reporter, MG132, 8 h; 100% = twice DMSO control signal | activation, % at 9 µM | 300,000 compounds, 1.7% hits | AID 504408;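 active means mean replicate activation of at least 50% with a set share of replicates each reaching 50%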
# NOD2 RIPK2 PPI: inhibitors of human NOD2-RIPK2 interaction; O43353; CHO BLA complementation NOD2-RIPK2, CCF4 ratio; inhibition, % at 4.98 µM; 360,000 compounds, 0.38% hits; AID 624267; in the data active means inhibition above about 21%
# HSF1 inhib: HSF1 inhibition. NIH3T3-HGL HSE-luciferase, MG132-induced, luminescence 8 h; active compounds read low. activity change, negative = inhibition, % at 7.5 µM (by protocol). 300,000 compounds, 0.77% hits. AID 2098;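 active means more than half of replicate wells show activity change below -50%, luminescence cut by over half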;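 further: luciferase reports HSF-1 transcriptional activity via heat shock element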
# TLR4-MyD88 BLA: blocks binding of human TLR4 to MyD88 | O00206+Q99836 | HeLa CL3-4 TLR4/MyD88 BLA complementation, FRET ratio | inhibition, % at 8.4 µM | 200,000 compounds, 0.18% hits | AID 861; in the data active means inhibition above about 25%
# TLR4 MyD88 cnf: TLR4-MyD88 interaction inhibition confirmed; inhibition, % at 8.4 µM; 350 compounds, 50% hits; HeLa CL3-4 BLA complementation, CCF4 FRET ratio; shares compounds with TLR4-MyD88 BLA;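 active means mean inhibition across three repeat runs above about 25% carried over from the earlier screen, limit read from the data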
# BLA inhibitor ct: inhibits beta-lactamase activity, counter-screen to TLR4-MyD88 binding inhibitors | 350 compounds, 63% hits | AID 1237 | shares compounds with TLR4-MyD88 BLA | inhibition, % at 8.4 µM | HeLa BLA reporter, CCF4 FRET ratio;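 active means mean inhibition over three repeats above about 26% taken from the earlier screen, limit read from the data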;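 further: HeLa cells stably expressing beta-lactamase reporter as counterscreen for TLR4-MyD88 inhibitors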
# TLR9-MyD88 cf: TLR9-MyD88 interaction inhibition, confirmation. shares compounds with TLR9-MyD88 inh. CHO TLR9/MyD88 BLA complementation, CCF4 FRET ratio. 680 compounds, 51% hits. inhibition, % at 4.98 µM. AID 540250;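 active means mean inhibition across three repeats above about 21% taken from the earlier screen, limit read from the data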;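 further: blue over green emission ratio reports constitutive TLR9 MyD88 association via BLA complementation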
# BLA counter: counter-screen for TLR9-MyD88 inhibitors: non-selective beta-lactamase inhibitors; shares compounds with TLR9-MyD88 inh; inhibition, % at 4.98 µM; 680 compounds, 7% hits; CHO-BLA cells, CCF4 FRET ratio, BLA reporter;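 active means mean inhibition above a 50% cutoff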;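 further: counterscreen of TLR9-MyD88 hits on CMV-driven BLA in CHO-K1 cells; higher means less blue over green ratio so more BLA blockade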
# TLR9 CHO tox: CHO cell toxicity counter-screen for TLR9-MyD88 inhibitors | inhibition, % at 4.98 µM | AID 588336 | shares compounds with TLR9-MyD88 inh | 680 compounds, 39% hits | TLR9-MyD88 CHO cells cytotoxicity, luminescence; in the data active means inhibition above about 11%
# A number is an active result; n = inactive; u = inconclusive; x = no result given. Most compounds without a hit are left out; they make up all but 2.4% or so of the library.
SMILES,TLR9-MyD88 inh,HSF1 activator,NOD2 RIPK2 PPI,HSF1 inhib,TLR4-MyD88 BLA,TLR4 MyD88 cnf,BLA inhibitor ct,others
COc1ccccc1N1CCN(C(=O)COc2cc(C)cc(C)c2)CC1,n,n,n,n,26.2,n,n,
Cc1ccc(C)c(S(=O)(=O)N2CCCC2CNC(=O)C(=O)NCCc2ccco2)c1 (centres undefined),n,n,n,n,x,x,x,
CCC(C)C(NS(=O)(=O)c1ccc(C)cc1)C(=O)O (centres undefined),n,n,n,n,n,x,x,
CC1(C)CC2CC(C)(CN2C(=O)COc2cccc3ccccc23)C1 (centres undefined),n,n,n,n,n,x,x,
O=c1[nH]cc(C=NNc2ccccc2)c(=O)[nH]1,x,x,n,x,x,x,x,
CCSc1nnc(-c2sc3nnc(-c4ccccc4)c(-c4ccccc4)c3c2N)o1,n,n,n,n,40.0,46.7,80.0,
COc1ccc(C2CC(c3ccccc3)=NN2c2ccc(S(N)(=O)=O)cc2)cc1OC (centres undefined),n,n,n,n,n,x,x,
COc1ccc(C)cc1S(=O)(=O)N1CCN(S(=O)(=O)c2cc(C)ccc2OC)C(C)C1 (centres undefined),n,n,n,n,26.9,n,n,
CN(C(=O)COC(=O)CNC(=O)c1ccc2ccccc2c1)c1c(N)n(Cc2ccccc2)c(=O)[nH]c1=O,n,n,n,n,x,x,x,
CCCn1c(=O)[nH]c(=O)c2c1nc(-c1ccccc1OC(F)F)n2CCOC,n,53.1,n,n,26.5,n,n,
COc1ccc(-c2ccc3c(N)c(C(=O)c4ccc(OC)c(OC)c4)sc3n2)cc1,n,n,n,n,27.3,n,45.0,
COc1cc2c3nnc(-c4ccccc4)c-3cn(Cc3ccccc3F)c2cc1OC,x,n,x,n,33.3,n,30.8,
CCn1c(SCC(=O)NCc2ccccc2)nc2nc3c(cc2c1=O)CCCC3,n,n,n,n,25.4,n,n,
CCC(C)c1ccccc1N1CC(C(=O)N2CCN(C(=O)c3ccco3)CC2)CC1=O (centres undefined),n,x,n,x,x,x,x,
Cc1ccc(NC(=O)/C(C#N)=C/c2cn(CC(=O)NCc3ccco3)c3ccccc23)cc1C,35.8,n,n,n,59.8,53.9,80.0,TLR9-MyD88 cf=n;BLA counter=n;TLR9 CHO tox=27.8
C[C@@H](O)CNC(=O)c1[nH]cnc1C(=O)N[C@H](C)c1ccccc1,n,x,n,x,x,x,x,
CCOC(=O)c1c2ccc(OCC(=O)N/N=C/c3ccc(C)cc3)cc2n2ccccc12,n,n,n,n,37.5,47.9,n,
COc1ccc(C(=O)c2sc3nc(-c4ccccc4)ccc3c2N)cc1OC,33.3,n,n,n,36.3,38.1,57.0,TLR9-MyD88 cf=43.0;BLA counter=n;TLR9 CHO tox=n
O=C(Nc1cccc(F)c1)c1ccccc1,n,n,n,n,n,x,x,
O=C(Nc1ccccc1)c1ccc(S(=O)(=O)NCC2CCCO2)cc1 (centres undefined),n,n,n,n,n,x,x,
CCCNC(=O)C1(C)CCN(C(=O)c2ccc(OC)cc2OC)C1 (centres undefined),x,x,n,x,x,x,x,
Nc1cc(-c2ccccc2)nn1Cc1ccc(Cl)cc1,n,n,n,n,28.5,n,n,
O=C(Nc1ccccc1N1CCN(C(=O)c2ccccc2)CC1)c1ccc(Br)o1,n,n,n,n,x,x,x,
CCCS(=O)(=O)NC(=O)C1(C)CCN(C(=O)c2cccc3ccccc23)C1 (centres undefined),x,x,n,x,x,x,x,
CCCCN(C)CC(O)Cn1cc(/C=C/C(=O)c2cccs2)c2ccccc21 (centres undefined),46.5,n,44.1,n,38.8,39.0,67.8,TLR9-MyD88 cf=30.1;BLA counter=n;TLR9 CHO tox=n
SMILES,TLR9-MyD88 inh,HSF1 activator,NOD2 RIPK2 PPI,HSF1 inhib,TLR4-MyD88 BLA,TLR4 MyD88 cnf,BLA inhibitor ct,others
CCCCc1ccc(S(=O)(=O)NC(=O)C2(C)CCN2C(=O)C/C=C/c2ccccc2)cc1 (centres undefined),x,x,n,x,x,x,x,
S=c1sc2c(Cl)ncnc2n1-c1ccccc1,28.8,565.5,53.5,n,52.0,47.4,26.1,TLR9-MyD88 cf=26.3;BLA counter=n;TLR9 CHO tox=24.9
Cc1noc(C)c1-c1ccc(C(=O)N2CCN(C)CC2)c2occc12,x,x,n,x,x,x,x,
CC(=O)n1cc(Nc2ccccc2C(=O)O)c2ccccc21,n,n,n,n,n,x,x,
CCOC(=O)N1CCc2cc(OC)c(OC)c3c2c1cc1cc(OC)c(OC)cc13,n,x,n,x,x,x,x,
CC1(C)CC(=O)C(C(C2=C(O)CC(C)(C)CC2=O)c2cccs2)C(=O)C1 (centres undefined),n,n,n,n,25.4,n,n,
CC1=NOC(=O)/C1=C\c1ccc(-c2ccc(Cl)cc2Cl)o1,n,n,n,n,27.9,n,n,
O=C(OCn1ncc(Cl)c(Cl)c1=O)c1ccc(F)cc1,x,n,x,-93.6,26.9,28.7,n,
CCCCNC(=O)N1CCN(C/C=C/c2ccccc2)CC1,n,n,n,n,25.2,n,n,
O=C(c1cccc(-c2nnc(-c3ccccc3)o2)c1)N1CCCCC1,n,56.9,n,n,28.0,n,n,
O=C(c1ccccc1)N1CCN(c2ncccn2)CC1,n,n,n,n,x,x,x,
COc1ccc(N(CC(=O)NC2CCCC2)C(=O)c2ccc(C)s2)c(OC)c1,n,n,n,n,x,x,x,
Fc1ccc(C2=CC(c3ccc(Br)o3)n3ncnc3N2)cc1 (centres undefined),25.1,x,21.6,x,27.6,n,26.2,TLR9-MyD88 cf=n;BLA counter=n;TLR9 CHO tox=n
COc1ccc(/C=C(/NC(=O)c2ccccc2)C(=O)N/N=C/c2sccc2C)cc1,n,n,n,n,n,x,x,
CCOc1cccc(C2C(C(=O)c3cccs3)=C(O)C(=O)N2Cc2cccnc2)c1 (centres undefined),n,n,n,n,n,x,x,
N#C/C(=C\c1ccc(N2CCOCC2)o1)c1ccccc1,n,n,n,n,n,x,x,
O=S(=O)(Nc1cc(Sc2cccc3cccnc23)c(O)c2ccccc12)c1ccc(F)cc1,x,u,x,u,29.5,25.4,31.9,
C(=C\c1ccccn1)/c1ccncc1,n,n,n,n,x,x,x,
COc1cc2c3nnc(-c4ccc(F)cc4)c-3cn(Cc3ccccc3F)c2cc1OC,n,x,n,x,62.4,44.1,84.3,
Fc1cccc(-c2nnn3c2nc(Cl)c2ccccc23)c1,n,453.9,n,n,34.6,57.9,40.8,
O=c1cc(-c2c(F)c(F)c(F)c(F)c2F)oc2c(F)c(F)c(F)c(F)c12,x,n,x,-94.4,41.8,37.8,n,
CCCCOC(=O)CSc1nnc(-c2cc(OC)c(OC)c(OC)c2)o1,n,n,n,n,25.9,n,n,
